# GLS inhibitor: blocks human kidney-isoform glutaminase activity | GLS enzymatic activity, qHTS titration | Potency, µM (highest dose often 45.5 µM), inactives show top-dose activity change, negative = inhibition, actives largely listed as inhibitors | O94925 | AID 624170 | 410,000 compounds, 0.21% hits; also: % is scaled to controls: 0 for no effect and ±100 for the full control effect
#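 Enzyme dispensed in phosphate buffer (45 mM, pH 8.2, 0.02% Tween-20), compounds pinned in, then 1 mM L-glutamine solution and the glutamate oxidase–HRP–Amplex Red mix added; fluorescence read immediately and again after 30 min at room temperature.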
# Pol kappa inh: DNA polymerase kappa (human) inhibition; 400,000 compounds, 0.53% hits; purified Pol kappa, fluorescent DNA synthesis assay, 10 min; Q9UBT6; Potency, µM (series often up to 107 µM), for the others: at the top dose activity, negative = inhibition, usual class: inhibitors; AID 588579; also: % is scaled to controls: 0 for no effect and ±100 for the full control effect
#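 Inhibition of 10 nM Pol kappa is measured by a fluorescent read-out at 0 and 10 min following addition of 50 nM substrate (final), with a 15-min room-temperature compound preincubation.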
# POLB inh: inhibitors of human DNA polymerase beta; P06746; Pol beta primer extension/strand displacement, fluorescence kinetic; Potency, µM (doses to about 114 µM), inactives show at the top dose activity change, negative = inhibition, usual class: inhibitors; 340,000 compounds, 1.3% hits; AID 485314; also: % is scaled to controls: 0 for no effect and ±100 for the full control effect
#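 10 nM enzyme + cpd, 15 min RT; start with substrate 50 nM final; read 0 min and after 10 min RT. Corrected, normalized data; 4-parameter Hill curve fit.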
# Pol iota inh: DNA polymerase iota (human) inhibition. Pol iota fluorescent replication assay, 10 min. Potency, µM (top dose mostly 115 µM), for the others: at the top dose activity, negative = inhibition, most hits filed as inhibitors. 390,000 compounds, 1% hits. AID 588590
#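 Pol iota at 10 nM preincubated 15 min with compounds at room temperature; reaction started with fluorescent substrate, 50 nM final. Fluorescence read kinetically at 0 and 10 min; buffer-only wells as negative control.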
# APEX1 inh: inhibitors of human APE1 endonuclease; recombinant APE1, TAMRA/BHQ-2 abasic DNA cleavage fluorescence; Potency, µM (highest dose often 65.8 µM), for the others: at the top dose activity change, negative = inhibition, actives largely listed as inhibitors; 350,000 compounds, 0.35% hits; AID 2517;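 also: plate controls were vehicle for no effect and reference inhibitor for full effect; nearly all actives have a fitted effect of over 55% in size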
#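 Measures dequenching upon AP-site incision of a 5'-TAMRA/3'-BHQ-2 THF-containing duplex, 50 nM; human APE1 0.75 nM after 15 min room-temperature exposure to compound; kinetic three-point read at one-minute spacing.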
# POLH inh: inhibitors of human DNA polymerase eta | Potency, µM (doses to about 114 µM), without a hit: at the top dose activity change, negative = inhibition, most hits filed as inhibitors | Q9Y253 | recombinant Pol eta, fluorescent DNA replication assay | AID 588591 | 390,000 compounds, 1.2% hits; also: % is scaled to controls: 0 for no effect and ±100 for the full control effect
# Target sequence (Q9Y253 whole entry, looked up): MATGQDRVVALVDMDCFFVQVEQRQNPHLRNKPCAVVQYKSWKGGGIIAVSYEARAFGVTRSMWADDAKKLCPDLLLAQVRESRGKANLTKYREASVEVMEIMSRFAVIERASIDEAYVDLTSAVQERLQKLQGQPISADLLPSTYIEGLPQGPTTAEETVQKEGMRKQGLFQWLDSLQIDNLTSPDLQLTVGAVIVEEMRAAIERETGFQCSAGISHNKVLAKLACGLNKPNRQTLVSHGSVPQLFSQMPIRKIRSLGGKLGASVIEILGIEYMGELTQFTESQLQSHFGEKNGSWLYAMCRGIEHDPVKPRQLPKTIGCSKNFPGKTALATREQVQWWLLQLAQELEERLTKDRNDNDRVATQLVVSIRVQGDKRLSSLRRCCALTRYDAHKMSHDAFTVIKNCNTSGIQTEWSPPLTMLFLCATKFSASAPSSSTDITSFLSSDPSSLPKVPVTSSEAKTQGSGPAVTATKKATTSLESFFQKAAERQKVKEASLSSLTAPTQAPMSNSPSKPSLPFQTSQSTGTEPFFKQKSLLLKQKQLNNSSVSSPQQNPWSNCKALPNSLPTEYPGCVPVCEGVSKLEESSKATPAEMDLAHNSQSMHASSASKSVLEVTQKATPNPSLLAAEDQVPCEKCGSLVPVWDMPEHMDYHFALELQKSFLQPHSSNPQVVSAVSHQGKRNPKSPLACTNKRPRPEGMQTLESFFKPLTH
#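 Pol eta at 10 nM preincubated with compounds 15 min at room temperature; reaction started with fluorescent substrate (50 nM final) and read kinetically at 0 and 10 min.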
# * marks the source's active call; other numbers are inactive results; ? = inconclusive; · = not tested or not shown; ! = not confirmed by another sample; [ ] = remark or other dose. Shown are actives, neighbours in structure and some others; about 2.4% of the full set was active somewhere. Calls follow the shape of the dose curve; as a rule, active = well fitted curve in the direction sought with a large enough effect; inconclusive = small, poorly fitted or top-dose-only effect, or another doubt; inactive = no such curve, though single readings can be large; an effect the other way counts as inactive or inconclusive. Potency is read from the fitted curve at half-maximal effect.
SMILES,GLS inhibitor,Pol kappa inh,POLB inh,Pol iota inh,APEX1 inh,POLH inh
Nc1c(N=Nc2ccc([N+](=O)[O-])cc2)c(S(=O)(=O)O)cc2cc(S(=O)(=O)O)c(/C=C/c3ccccc3)c(O)c12,·,32µM*,·,25µM*,·,·
C#CCNC(=O)C1=C[C@@H](c2ccc3c(c2)OCO3)C[C@@H](OCCCCO)O1,0%,-39%,·,50µM*,·,?
O=C(c1ccc(S(=O)(=O)Nc2cccc(C(F)(F)F)c2)cc1)N1CCOCC1,-4%,4%,?,56%,0%,-19%
C=C1C=C(C)n2ncc(C(=O)Nc3cccc4cnccc34)c2N1,·,?,·,79µM*,·,·
COc1ccc(OC)c(CNC(=O)c2ccc(NC(=O)c3nsc4ccccc34)cc2)c1,12%,-8%[60.1 µM],40%,89µM*,·,-8%
COc1ccccc1/C=C\C(=O)NCC(=O)N/N=C(\C)Cc1ccccc1,19%,-10%,-16%,19%,3%,5%
COc1cc(O)c2c(=O)cc(-c3ccc(OC)c(-c4c(O)cc(O)c5c(=O)cc(-c6ccc(O)cc6)oc45)c3)oc2c1,·,?,·,·,-6%,·
CCc1ccc(NC(=O)Cn2c(=O)ccc3cc(S(=O)(=O)N4CCCC4)ccc32)cc1,-2%,-2%[60.1 µM],7%,18%,·,89µM*
O=S(=O)(c1ccc(N2CCOCC2)nc1)N(Cc1ccccn1)Cc1ccccn1,0%,-7%,-12%,9%,0%,4%
O=C(N/N=C/C=C/c1ccccc1)c1cccnc1,0%,1%,8%,5%,0%,-5%
O=C(/C=C/c1ccccc1)COC(=O)c1ccccc1,-23%,-18%,·,?,·,-13%
CCOC(=O)/C=C1/SCC(=O)N1CC(=O)c1ccc[nH]1,-12%,-29%,·,22µM*,·,?
Oc1ccc(/C=C/c2cc(O)cc(O)c2)cc1,10%,14µM*!,?,?,?,-3%[57.1 µM]
N#Cc1ccsc1NC(=O)COC(=O)c1ccc(Br)o1,-4%,-42%,·,25µM*,-11%,?
O=C(NC(Cc1ccccc1)C(=O)O)/C(=C\c1ccco1)NC(=O)c1ccco1 (stereo unspecified),1%,-19%,?,45%,2%,-21%
COc1ccc2nc(NC(=O)c3cc(C)oc3C)sc2c1,6%,4%,40%,?,1%,-8%
Cc1cc(/C=C2\SC(=S)NC2=O)c(C)n1C1CC1,9%,?,25µM*,?,8%,?
CC1CC2=C(NC(=S)NC2c2ccc(F)cc2)/C(=C/c2ccc(F)cc2)C1 (stereo unspecified),?,-8%,30%,79µM*,-4%,-17%
O=C(CCc1nnc2ccc(NCc3ccco3)nn12)N1CCN(c2ccccc2)CC1,19%,?,-18%,20µM*,3%,45µM*
Cc1ccc(C)c(SCC(=O)Nc2ccc(S(=O)(=O)Nc3ncccn3)cc2)c1,1%,0%,?,?,-3%,50µM*
COc1ccc(OC)c(NC(=O)Cn2cnc3c(oc4ccccc43)c2=O)c1,4%,-6%,-9%,31%,·,-19%
N#Cc1ccc(C[C@@H](NS(=O)(=O)c2ccc(C(=O)O)cc2)C(=O)O)cc1,·,·,·,·,-7%,·
Nc1cc(-c2ccncc2)c[nH]c1=O,26%,0%,-6%,10µM*,?,?
CCN(c1ccccc1)S(=O)(=O)c1ccc2[nH]cc(C(=O)NCc3ccc(C)cc3)c(=O)c2c1,-7%,-8%[60.1 µM],?,89µM*,·,?
Cc1ccc(SCc2cc(=O)n3ccsc3n2)c(C)c1,·,·,28µM*,·,-2%,·
SMILES,GLS inhibitor,Pol kappa inh,POLB inh,Pol iota inh,APEX1 inh,POLH inh
Nc1nc(=S)[nH]c2n[nH]nc12,·,0%,·,40µM*,·,·
COc1ccccc1C(=O)NCC(=O)N/N=C/c1cc(Br)ccc1OC(=O)/C=C\c1ccco1,6%,32µM*,-5%,?,-7%,-8%
COCCNC(=S)N/N=C(\C)c1cccc(C(F)(F)F)c1,-11%,-4%,-11%,11%,2%,-11%
CC1=NN(c2nc(-c3ccc(C)cc3)cs2)C(=O)C1N=Nc1cccc(C)c1 (stereo unspecified),6%,-4%,?,11%,-1%,-14%
COc1ccc(S(=O)(=O)N(C)CC(=O)Nc2ccc(F)cc2)cc1,-7%,-15%,11%,41%,-1%,-6%
CC(C)Cc1ccc(C(C)/C=C2/CCC(CN3CCCCC3)C2=O)cc1 (stereo unspecified),-16%,-13%,·,?,·,22µM*
NC(=O)c1c(NC(=O)C2CCCO2)sc2c1CCCCC2 (stereo unspecified),4%,-32%,4%,?,-3%,?
O=C1OC(c2ccccc2)(c2cc(Br)c(O)c(Br)c2)c2ccccc21 (stereo unspecified),1%,-1%,·,?,·,?
CCOC(=O)c1c(N)n(-c2ccc(N)cc2)c2nc3ccccc3nc12,15%,2%[60.1 µM],?,79µM*,8%,-7%
O=c1c2ccccc2ncn1CCOCCOc1cccc(Br)c1,1%,0%,?,215%,0%,-11%
Cc1ccc(NC(=S)N2C3CCCC2CC(NC(=O)C2CC2)C3)cc1C (stereo unspecified),0%,5%,1%,13%,85%,-13%
COc1cc(C(=O)Nc2ccc(C)c(S(=O)(=O)N(C)C)c2)ccc1OCC(=O)N1CCOCC1,-1%,-9%,·,50µM*,25%,?
O=c1[nH]c(=O)c2cn[nH]c2[nH]1,-1%,2%,·,-37%,0%,0%
CC(C)(C)c1ccc(C(=O)Nc2nc3nc(-c4ccccc4)cc(=O)n3[nH]2)cc1,7%,-16%,45µM*,?,·,-21%
CC(=O)c1cccc(N=Cc2c(O)ccc3ccccc23)c1,?,-11%,12%,?,18%,-16%
CC(=O)OCCN(C)c1cc(SC(C)C)c2nonc2c1[N+](=O)[O-],3%,1%,-1%,171%,-3%,-15%
N#C/C(=C(/O)CN1CCCCC1)c1nc(-c2ccc(Cl)cc2)cs1,11%,-7%,0%,16%,3%,7%
COc1ccc(-c2coc3c(C)c4oc(=O)c(CCC(=O)O)c(C)c4cc23)cc1,?,-41%,?,?,-22%,50µM*
